Compound activity deposited in PubChem BioAssay by National Center for Advancing Translational Sciences (NCATS).
D1 potentiator: human D1 dopamine receptor positive modulation | P21728 | 360,000 tested, 0.036% active | potentiation, % at 10 µM | HEK293 TREx D1 cells, calcium flux, dopamine EC20 potentiation; in the data active = potentiation above about 30%; also: 0% is about no effect
Target sequence (P21728 whole entry, looked up): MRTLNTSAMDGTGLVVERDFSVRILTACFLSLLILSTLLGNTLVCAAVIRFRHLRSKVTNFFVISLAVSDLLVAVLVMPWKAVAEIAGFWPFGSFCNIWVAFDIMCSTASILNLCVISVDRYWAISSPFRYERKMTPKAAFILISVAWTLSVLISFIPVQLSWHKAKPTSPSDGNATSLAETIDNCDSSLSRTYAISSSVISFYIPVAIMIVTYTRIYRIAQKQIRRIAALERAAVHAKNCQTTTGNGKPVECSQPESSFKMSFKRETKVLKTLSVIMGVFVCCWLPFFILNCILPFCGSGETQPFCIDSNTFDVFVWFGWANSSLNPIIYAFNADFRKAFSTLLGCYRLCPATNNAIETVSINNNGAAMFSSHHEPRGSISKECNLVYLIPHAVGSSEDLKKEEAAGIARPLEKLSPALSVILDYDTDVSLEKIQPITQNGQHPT
TRHR PAM: TRH receptor (human) allosteric enhancement | TRHR cells, fluo-8 calcium fluorescence, EC20 TRH enhancement | AID 493056 | P34981 | enhancement, % at 2 µM | 360,000 tested, 0.66% active; in the data active = enhancement above about 30%; also: 0% is about no effect
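Enhancer read-out: after compound pinning and an initial kinetic agonist-mode read, an EC20 of TRH (10 nM final) was injected and fluo-8 calcium signal (Ex 480/Em 530) followed at 1 s/cycle for 100 cycles in TRHR-expressing cells.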
TRHR ag: activates the human TRH receptor; TRHR cells, calcium flux fluo-8, FDSS agonist mode; activation, % at 2 µM; P34981; 360,000 tested, 0.18% active; also: 0% is about no effect
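TRHR-expressing cells, plated overnight in medium with 10% serum, were loaded with fluo-8 calcium dye at room temperature. After a 10 s baseline, library compound was pin-added and calcium release was recorded kinetically (ex 480/em 530) as agonist response.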
D1 antagonist: human D1 dopamine receptor antagonism; HEK293 TREx D1 cells, calcium flux, dopamine EC80; active compounds read low; activity change, negative = inhibition, % at 10 µM; 360,000 tested, 3.2% active; in the data active = activity change below about -30%; also: % is scaled to controls: 0 for no effect and ±100 for the full control effect
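After overnight tetracycline induction at 30 C, force-coupled D1 HEK293 cells took up a no-wash calcium dye at room temperature. Compounds were added and monitored 180 s, and the response to EC80 dopamine was then recorded.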
D1 ag: agonists of human D1 dopamine receptor; P21728; HEK293 T-REx D1 cells, calcium flux, agonist mode; activation, % at 2 µM; 360,000 tested, 1% active; AID 504660; also: 0% is about no effect
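Inducible HEK293 T-REx D1 cells, force-coupled to calcium signalling, were plated at 4000 cells/well with tetracycline and held overnight at 30 C. After no-wash calcium dye loading, compound-evoked calcium rise over 180 s flagged agonists.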
* = called active by the depositor. The list is not random: actives were taken first. Their share in the collection is about 4.7%. Rule as the data show it, unless noted: active = activation above about 30%; inactive = the rest.

Screening NC(N)=NCCC[C@H](NC(=O)CNC(=O)c1ccccc1)C(=O)Nc1cc(C(F)(F)F)ccc1Cl returned D1 potentiator 6.8, TRHR PAM 1.4, TRHR ag -1.7, D1 antagonist -13.4 and D1 ag -0.3.
Screening CC(C)(C)c1ccc(/C=C/C(=O)Nc2ccc(S(N)(=O)=O)cc2)cc1 returned D1 potentiator -2.2, TRHR PAM 7.7, TRHR ag -1.1, D1 antagonist -14.0 and D1 ag 33.1*.
COC(=O)c1cc(S(=O)(=O)NCc2ccccc2OC)cn1C was read as D1 potentiator -8.7, TRHR PAM -1.4, TRHR ag 0.3, D1 antagonist -47.5* and D1 ag 9.8.
For CCCNC(=O)c1ccc(-c2nc(CS(=O)(=O)c3ccc(C)cc3)c(C)o2)cc1 the results were D1 potentiator -0.8, TRHR PAM -2.0, TRHR ag -0.3, D1 antagonist -16.3 and D1 ag -1.4.
For CCOC(=O)N1CCN(C(=O)CCS(=O)(=O)c2cc3c(cc2Cl)NC(=O)CO3)CC1 the results were D1 potentiator -10.9, TRHR PAM -0.1, TRHR ag 0.2, D1 antagonist 21.4 and D1 ag 3.6.
`CC(=O)c1ccc(NC(=O)C2CCN(S(=O)(=O)c3ccc4c(c3)CCCN4C(=O)C3CCC3)CC2)cc1` gave D1 potentiator -3.8, TRHR PAM 0.1, TRHR ag -0.2, D1 antagonist 9.9 and D1 ag -0.2.
For O=C(CN1CCN(c2nc(-c3ccccc3)cs2)CC1)Nc1ccc2c(c1)OCO2 the results were D1 potentiator -8.7, TRHR PAM -2.6, TRHR ag -0.1, D1 antagonist -32.4* and D1 ag 1.8.
`CCc1ccc(-c2csc(-c3cc4cc(Br)ccc4oc3=O)n2)cc1` gave D1 potentiator -4.2, TRHR PAM 1.1, TRHR ag 0.8, D1 antagonist -4.1 and D1 ag 6.8.
For CC1C/C(=C/c2cccn2C)C(=O)/C(=C/c2cccn2C)C1 (stereo not given) the results were D1 potentiator 6.8, TRHR PAM 35.1*, TRHR ag 82.1*, D1 antagonist -29.4 and D1 ag 197.9*.
Screening CCN1C(=O)/C(=C/C=C2/SCCN2C)SC1=S returned D1 potentiator 11.9, TRHR PAM -4.0, TRHR ag 16.5, D1 antagonist 23.4 and D1 ag 41.0*.
For COc1cccc(-c2c(C(=O)N/N=C/c3cccs3)nnn2-c2nonc2N)c1 the results were D1 potentiator 9.7, TRHR PAM 22.4, TRHR ag 5.6, D1 antagonist 32.7 and D1 ag 60.7*.
`COc1ccc(NS(=O)(=O)c2cccc(NC(=O)c3ccccn3)c2)cc1` gave D1 potentiator -5.3, TRHR PAM -0.8, TRHR ag -0.2, D1 antagonist -8.6 and D1 ag 12.7.
Screening S=C(NCCc1ccccc1)NC1CC2CCC(C1)N2Cc1ccccc1 (stereo not given) returned D1 potentiator -4.9, TRHR PAM 5.8, TRHR ag 4.3, D1 antagonist -66.2* and D1 ag 39.2*.
Screening COc1ccc(-c2nc(NC(=O)Cn3ccc(C(F)(F)F)n3)sc2C)cc1 returned D1 potentiator 4.4, TRHR PAM -1.9, TRHR ag 1.3, D1 antagonist -40.4* and D1 ag 2.2.
Screening Fc1ccc(F)c(Nc2c3c(nc4ccc(Cl)cc24)CCC3)c1 returned D1 potentiator -4.4, TRHR PAM 43.3*, TRHR ag -1.1, D1 antagonist -7.2 and D1 ag 3.5.
Screening COC(=O)c1cc(Br)c(=O)n(CC(C)C)c1 returned D1 potentiator 3.4, TRHR PAM 30.8*, TRHR ag -1.2, D1 antagonist -1.4 and D1 ag 1.3.
`Cc1cccc(OCC(=O)Nc2c(C(=O)N3CCN(c4ccccc4F)CC3)oc3ccccc23)c1` gave D1 potentiator 0.0, TRHR PAM -0.3, TRHR ag -0.7, D1 antagonist -2.2 and D1 ag -0.9.
Screening Cc1onc(-c2ccccc2)c1C(=O)OCC(=O)NC(C)c1ccc(Cl)cc1 (stereo not given) returned TRHR PAM -3.3, TRHR ag 3.6, D1 antagonist -10.0 and D1 ag 71.4*.
Screening COc1ccc(NS(=O)(=O)c2cccc(NC(=O)COc3ccc(OC)cc3)c2)cc1 returned D1 potentiator -4.2, TRHR PAM 4.6, TRHR ag -0.9, D1 antagonist -32.8* and D1 ag 20.8.
`O=C(Nc1ccc(S(=O)(=O)N2CCOCC2)cc1)c1ccc(Cl)cc1` gave D1 potentiator -5.6, TRHR PAM -6.5, TRHR ag -1.1, D1 antagonist -39.7* and D1 ag 5.1.
Screening CC(C)CSc1ccccc1NC(=O)c1sc2nc(-c3ccncc3)ccc2c1N returned D1 potentiator -3.4, TRHR PAM -1.5, TRHR ag 5.0, D1 antagonist -31.4* and D1 ag 7.3.
Screening CCNC1=C(Cl)C(=O)c2ccccc2C1=O returned D1 potentiator -3.2, TRHR PAM -5.4, TRHR ag -1.2, D1 antagonist -35.9* and D1 ag 7.4.
Screening Cc1cc(C)cc(NC(=O)c2c(C)oc3nc(C)nc(N4CCCC4)c23)c1 returned D1 potentiator -4.0, TRHR PAM 14.9, TRHR ag -1.4, D1 antagonist 11.8 and D1 ag 0.5.
`CC(=O)Nc1ccc(S(=O)(=O)N(C)C2CCN(C)CC2)cc1` gave D1 potentiator -2.3, TRHR PAM -3.6, TRHR ag 0.5, D1 antagonist -1.6 and D1 ag 3.0.
`Cc1ccc(C)n1-c1ccc(C(=O)NCc2ccncc2)cc1` gave D1 potentiator -4.7, TRHR PAM 30.8*, TRHR ag 2.0, D1 antagonist 8.3 and D1 ag 4.8.
For CC(C)N=C(NC#N)SCc1ccc(Br)cc1 the results were D1 potentiator -3.4, TRHR PAM 3.0, TRHR ag -0.7, D1 antagonist -4.0 and D1 ag 2.2.
COC(=O)Cc1ccc(NC(=S)N2CCN(C)CC2)cc1 was read as D1 potentiator -0.2, TRHR PAM -3.8, TRHR ag 0.9, D1 antagonist 0.7 and D1 ag 2.0.
Screening N#CC(c1ccc(Cl)cc1)c1ncc(C(F)(F)F)cc1Cl (stereo not given) returned D1 potentiator -3.9, TRHR PAM -1.3, TRHR ag 0.0, D1 antagonist -51.4* and D1 ag 24.8.
Screening Cc1cc(C)cc(C(=O)Nc2c3c(nn2-c2ccccc2C)CS(=O)(=O)C3)c1 returned D1 potentiator 1.6, TRHR PAM 1.8, TRHR ag -1.0, D1 antagonist 21.8 and D1 ag -4.3.
